Source: PubChem BioAssay (Tox21)
Results filed as inconclusive are left out. The source made the active and inactive calls. Unless noted, the call rests on the fitted dose curve; in most records, active means well fitted curve in the direction sought with a large enough effect in the repeat runs; inconclusive means weak or mixed curves; inactive means no such curve, though single readings can be large; an effect the other way counts as inactive or inconclusive.

Assays:
[1] = target: Retinoic acid receptor RXR-alpha (Homo sapiens) (UniProt P19793); experiment: qHTS assay to identify small molecule agonists of the RXR signaling pathway (AID 1159527; calls by dose curve; further: nearly all actives have a fitted effect of over 35% in size)
Method in brief: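 Using 9-cis retinoic acid as the reference agonist, chemicals were tested in HEK 293T cells […] for 16 hr; substrate loading lasted 2 hr at room temperature.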

[2] = qHTS assay to identify small molecule agonists of the RXR signaling pathway - cell viability counter screen (AID 1159529); further: series mostly up to about 77 µM; nearly all actives have a fitted effect of over 50% in size
Method in brief: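 Compounds dissolved in DMSO were pinned onto HEK 293T cells carrying a beta-lactamase reporter under RXR-alpha control and incubated 16 hr. Cytotoxicity was then quantified by CellTiter-Glo luminescence.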

[3] = qHTS assay to identify small molecule antagonists of the retinoid acid receptor (RAR) signaling pathway - cell viability counter screen (AID 1159551); further: nearly all actives have a fitted effect of over 35% in size
Method in brief: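 Seed C3RL4 cells; next day add compound, then retinol to 1 uM final; incubate 6 h at 37 C; add CellTiter-Glo; read luminescence after 30 min at RT.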

[4] = qHTS assay to identify small molecule antagonists of the retinoic acid receptor (RAR) signaling pathway (AID 1159552; further: nearly all actives have a fitted effect of over 50% in size)
Method in brief: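 Test chemicals and DMSO controls were pin-transferred onto C3RL4 cells a day after seeding; retinol (1 uM final) followed at once. Luminescent reporter output was quantified after 6 hr of co-incubation and 30 min with detection reagent.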

[5] = qHTS assay to identify small molecule agonists of the retinoic acid receptor (RAR) signaling pathway (AID 1159553)
Method in brief: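 Activation of retinol signaling was monitored via a RARE luciferase reporter in C3RL4 cells. After 6 hr compound treatment at 37 C, detection reagent was added for 30 min at room temperature before luminescence reading.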

[6] = qHTS assay to identify small molecule antagonists of the estrogen related receptor (ERR) signaling pathway from Tox21 library - cell viability counter screen (AID 1224834); further: nearly all actives have a fitted effect of over 30% in size
Method in brief: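 CellTiter-Fluor fluorescence measured; ERR cells; 17.5 h compound incubation at 37 C; 30 min reagent step.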

[7] = target: Luciferin 4-monooxygenase (Photinus pyralis) (UniProt P08659); experiment: qHTS assay to identify small molecule inhibitors of firefly luciferase (AID 1224835); further: series mostly up to about 120 µM; nearly all actives have a fitted effect of over 25% in size
Method in brief: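 Quantitative HTS format; KM concentrations of both substrates. Purified P. pyralis FLuc activity quantified from luminescence images.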

[8] = qHTS assay to identify small molecule agonists of the constitutive androstane receptor (CAR) signaling pathway - cell viability counter screen (AID 1224836); further: series mostly up to about 92 µM; nearly all actives have a fitted effect of over 45% in size
Method in brief: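 23 h treatment, 37 C, 5% CO2. Cell line: HepG2 stably expressing hCAR with a CYP2B6-2.2kb construct. Co-treatment: PK11195, 0.75 uM final. Read-out: CellTiter-Fluor fluorescence intensity.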

[9] = qHTS assay to identify small molecule antagonists of the constitutive androstane receptor (CAR) signaling pathway - cell viability counter screen (AID 1224837); further: series mostly up to about 92 µM; nearly all actives have a fitted effect of over 45% in size
Method in brief: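 Using CellTiter-Fluor, viability is scored in HepG2 cells stably carrying hCAR and a 2.2kb CYP2B6 reporter after 23 hr compound exposure across 15 concentrations, with CITCO present at 50 nM.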

[10] = target: Nuclear receptor subfamily 1 group I member 3 (Homo sapiens) (UniProt Q14994); experiment: qHTS assay to identify small molecule antagonists of the constitutive androstane receptor (CAR) signaling pathway (AID 1224838);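 further: HepG2 cells stably expressing hCAR with CYP2B6 luciferase reporter stimulated by CITCO; nearly all actives have a fitted effect of over 40% in size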
Method in brief: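 Reporter luminescence was quantified after 24 h exposure of hCAR/CYP2B6-2.2kb double-stable HepG2 cells to compounds at 15 concentrations in the presence of 50 nM CITCO final.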

[11] = target: Nuclear receptor subfamily 1 group I member 3 (Homo sapiens) (UniProt Q14994); experiment: qHTS assay to identify small molecule agonists of the constitutive androstane receptor (CAR) signaling pathway (AID 1224839);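 further: HepG2 cells stably carrying human CAR and a CYP2B6 luciferase reporter; series mostly up to about 92 µM; nearly all actives have a fitted effect of over 15% in size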
Method in brief: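 Compounds tested at 15 concentrations on HepG2 cells stably harbouring hCAR and CYP2B6-2.2kb reporter constructs, co-treated with PK11195 (0.75 uM final), 24 h at 37 C; luminescent reporter signal quantified.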

[12] = qHTS assay to identify small molecule antagonists of the estrogen related receptor signaling pathway with the pleiotropic PPARgamma coactivator (PGC) from Tox21 10K library - cell viability counter screen (AID 1224840; active means well fitted cell-killing curve with a large enough effect in the repeat runs, not every such curve was filed as active; further: nearly all actives have a fitted effect of over 40% in size)
Method in brief: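 Here the PGC/ERR cells serve as a cytotoxicity control: they are exposed to compounds for 17.5 hours at 37 C, and live-cell signal is quantified using CellTiter-Fluor fluorescence.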

[13] = qHTS assay to identify small molecule antagonists of the estrogen related receptor signaling pathway with the pleiotropic PPARgamma coactivator (PGC) from Tox21 10K library (AID 1224841; call rule not given here; further: series mostly up to about 92 µM; actives are mostly falling curves and most rising ones were filed inactive; nearly all actives have a fitted effect of over 50% in size)
Method in brief: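 Each well held 2,000 PGC/ERR cells, pre-incubated six hours (37 C, 5% CO2). Test substances in DMSO were added by pin tool and left for 18 h at 37 C before luciferase detection by One-Glo.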

[14] = qHTS assay to identify small molecule agonists of the estrogen related receptor signaling pathway with the pleiotropic PPARgamma coactivator (PGC) from Tox21 10K library (AID 1224842); further: nearly all actives have a fitted effect of over 15% in size
Method in brief: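 PGC/ERR reporter cells (NTP line) were seeded 2,000 per well, rested 6 h at 37 C/5% CO2, then pin-dosed with compounds in DMSO for 18 h at 37 C; luciferase read by One-Glo luminescence after 30 min at room temperature.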

Measured: Potency

Sequence of Nuclear receptor subfamily 1 group I member 3 (Homo sapiens) (Q14994 whole entry, looked up): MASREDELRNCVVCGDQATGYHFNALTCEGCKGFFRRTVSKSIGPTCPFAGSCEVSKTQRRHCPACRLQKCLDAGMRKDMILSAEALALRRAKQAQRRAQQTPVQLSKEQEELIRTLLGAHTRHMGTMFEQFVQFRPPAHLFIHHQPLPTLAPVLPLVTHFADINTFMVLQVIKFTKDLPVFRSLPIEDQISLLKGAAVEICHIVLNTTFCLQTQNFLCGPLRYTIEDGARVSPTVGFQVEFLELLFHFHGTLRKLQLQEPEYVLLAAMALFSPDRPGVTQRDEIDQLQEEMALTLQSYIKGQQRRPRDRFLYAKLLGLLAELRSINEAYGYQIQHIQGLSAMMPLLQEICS
Sequence of Luciferin 4-monooxygenase (Photinus pyralis) (P08659 whole entry, looked up): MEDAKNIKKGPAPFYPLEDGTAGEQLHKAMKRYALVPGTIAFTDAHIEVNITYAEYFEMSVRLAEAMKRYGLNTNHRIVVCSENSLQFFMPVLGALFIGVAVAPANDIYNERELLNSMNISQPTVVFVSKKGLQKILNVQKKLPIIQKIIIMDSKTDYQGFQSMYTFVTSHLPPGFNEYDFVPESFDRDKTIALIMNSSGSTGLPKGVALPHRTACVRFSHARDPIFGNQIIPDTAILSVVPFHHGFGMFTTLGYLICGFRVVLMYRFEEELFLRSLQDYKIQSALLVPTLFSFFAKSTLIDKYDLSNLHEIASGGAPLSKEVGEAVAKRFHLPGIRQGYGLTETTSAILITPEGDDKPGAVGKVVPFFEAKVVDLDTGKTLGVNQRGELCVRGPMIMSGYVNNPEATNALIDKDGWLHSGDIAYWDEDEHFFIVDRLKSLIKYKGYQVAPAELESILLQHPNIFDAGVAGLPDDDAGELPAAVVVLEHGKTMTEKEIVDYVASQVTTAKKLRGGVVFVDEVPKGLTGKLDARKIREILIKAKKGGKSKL
Sequence of Retinoic acid receptor RXR-alpha (Homo sapiens) (P19793 whole entry, looked up): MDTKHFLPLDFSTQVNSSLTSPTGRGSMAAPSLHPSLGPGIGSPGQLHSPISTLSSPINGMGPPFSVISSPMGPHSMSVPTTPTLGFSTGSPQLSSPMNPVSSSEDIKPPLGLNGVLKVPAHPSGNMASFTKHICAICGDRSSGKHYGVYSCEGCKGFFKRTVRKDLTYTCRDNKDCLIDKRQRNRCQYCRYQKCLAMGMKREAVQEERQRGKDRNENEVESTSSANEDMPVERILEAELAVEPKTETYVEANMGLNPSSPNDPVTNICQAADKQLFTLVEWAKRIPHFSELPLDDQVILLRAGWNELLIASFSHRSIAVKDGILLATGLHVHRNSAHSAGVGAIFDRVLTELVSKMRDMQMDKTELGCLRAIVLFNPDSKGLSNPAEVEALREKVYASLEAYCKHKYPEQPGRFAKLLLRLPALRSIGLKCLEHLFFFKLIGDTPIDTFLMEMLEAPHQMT

CC(C)OC(C)C
inactive: all assays above

CC/C=C\CCOC(=O)CCCCC
inactive: all assays above

CCOc1ccc(OCC)c(Cl)c1
inactive: all assays above

CC(C)(CO)[C@@H](O)C(=O)NCCC(=O)O
inactive: all assays above

CCCCN1C[C@H](O)[C@@H](O)[C@H](O)[C@H]1CO
not listed: [13] | [14]
inactive: all other assays above

Cc1ncc(CO)c(CN)c1O
not listed: [14]
inactive: all other assays above

CO[Si](C)(C)OC
not listed: [14]
inactive: all other assays above

CCCCC1CCC(=O)O1 (stereo not given)
inactive: all assays above

COC(=O)c1ccc(OC)cc1
inactive: all assays above

O=C(CCCl)NCc1ccccc1
not listed: [14]
inactive: all other assays above
